Test results from PubChem BioAssay AID1851 (National Center for Advancing Translational Sciences (NCATS), 2009).
Several values for one entry are separate records, joined by “and”; a condition that tells them apart may be missing. Identical values can stand only once. Hit rate of the full screen: of about 16,000 compounds, about 4,000 (25%) were called active. About 26% were inconclusive and are not listed. The call rests on the fitted dose curve; in most records, active means well fitted curve in the direction sought with a large enough effect; inconclusive means small, poorly fitted or top-dose-only effect, or effect the other way; inactive means no such curve, though single readings can be large or run the other way. A selection follows. Where a structure was tested more than once in an assay, its records may differ in their call.

The compounds below were run against Cytochrome P450 2C9 (Homo sapiens) (UniProt P11712) (assay: Cytochrome panel assay with activity outcomes). Conditions: recombinant CYP, pro-luciferin dealkylation, luminescence, p450-cyp2c9; series mostly up to 57.1 µM; activity, negative = inhibition: at the top concentration.
Sequence of Cytochrome P450 2C9 (Homo sapiens) (P11712 whole entry, looked up): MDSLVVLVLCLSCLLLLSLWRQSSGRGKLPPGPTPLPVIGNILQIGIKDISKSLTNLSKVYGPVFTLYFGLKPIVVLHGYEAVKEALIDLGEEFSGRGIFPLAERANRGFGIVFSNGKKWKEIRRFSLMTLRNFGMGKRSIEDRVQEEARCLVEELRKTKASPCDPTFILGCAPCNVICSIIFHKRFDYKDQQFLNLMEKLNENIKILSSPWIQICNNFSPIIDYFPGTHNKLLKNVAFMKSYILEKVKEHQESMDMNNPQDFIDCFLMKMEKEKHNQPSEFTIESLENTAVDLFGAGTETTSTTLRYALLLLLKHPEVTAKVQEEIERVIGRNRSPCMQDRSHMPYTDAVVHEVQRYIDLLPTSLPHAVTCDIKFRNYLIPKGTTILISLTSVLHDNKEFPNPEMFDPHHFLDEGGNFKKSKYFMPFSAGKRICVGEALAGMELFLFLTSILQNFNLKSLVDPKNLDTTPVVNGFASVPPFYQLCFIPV
On the % scale 0 is the no-effect control and ±100 the full control effect.

Structure (SMILES)	activity, negative = inhibition	AC50
CCN1C[C@]2(COC)CC[C@H](O)[C@@]34[C@@H]5C[C@H]6[C@@H](OC)[C@H]5[C@](O)(C[C@@H]6OC)[C@@](O)([C@@H](OC)[C@H]23)[C@@H]14	-3.36% [at 25.6 µM] (inactive)	
CN(C)CCC(=O)[C@@]1(O)CC[C@H]2[C@H]3CC=C4C[C@@H](O)CC[C@]4(C)[C@H]3CC[C@]21C		2510 nM (active)
CCOC(=O)c1cncn1[C@H](C)c1ccccc1	3.2% (inactive)	
C[C@@]12CC[C@H]3[C@@H](CC[C@@H]4C[C@H]5S[C@H]5C[C@]43C)[C@H]1CC[C@H]2O		5.01 nM (active)
CCOc1ccc(C2C(C#N)=C(N)Oc3c2c(=O)oc2ccccc32)cc1 (configuration not stated)		22.4 nM (active)
CN(C)CC/C=C1\c2ccccc2Sc2ccc(Cl)cc21	7.34% [at 11.4 µM] (inactive)	
O=P(O)(O)CCP(=O)(O)O	-4.93% [at 11.4 µM] (inactive)	
Ic1cncc(OC[C@@H]2CCN2)c1		31600 nM (active)
c1ccc2c([C@@H]3CCN(CCN4CCOCC4)C3)c[nH]c2c1	-7.99% [at 11.4 µM] (inactive)	
O=C(O)[C@H]1C[C@@H]1[C@H](NP(=O)(c1ccccc1)c1ccccc1)c1ccccc1	9.12% (inactive)	
CCCc1cc2c(n1Cc1cccc(Cl)c1)C(C)C1CN(C(=O)c3ccccc3)C(C)(C(=O)OC)C21 (configuration not stated)		5010 nM (active)
C[C@H](N)[C@@H](O)c1ccccc1	-10.4% [at 25.6 µM] (inactive)	
CN(C)CS/C(N)=N/[C@H](O)C(Cl)(Cl)Cl	-28.6% [at 11.4 µM] (inactive)	
CC(=O)O[C@@H]1CN2CCC1CC2	23.8% (inactive)	
C/C=C1\C[C@H](C)[C@@](O)(CO)C(=O)OCC2=CCN3CC[C@@H](OC1=O)[C@@H]23	2.59% [at 25.6 µM] (inactive)	
CC(=O)OCC(=O)[C@@H]1CC[C@H]2[C@H]3CC[C@H]4C[C@@H](O)CC[C@]4(C)[C@@H]3C(=O)C[C@@]12C	-29% [at 25.6 µM] (inactive)	
C=CCO[C@@H](Cn1ccnc1)c1ccc(Cl)cc1Cl		100 nM (active)
C[C@@H](Cc1ccc(OCC(=O)O)cc1)NC[C@H](O)c1cccc(Cl)c1		inactive and 6.31 µM (active)
CCCN(CCC)C1Cc2cc(OC)c(OC)cc2C1	inactive	

Structure (SMILES)	activity, negative = inhibition	AC50
C[C@@H]1OC=C2[C@@H](O)[C@H]3O[C@H]3C(=O)[C@@]23[C@H]1[C@H]1C2=C([C@@H](O)[C@H]4O[C@@H]4C2=O)[C@@H]3O[C@@H]1C	19.8% [at 11.4 µM] (inactive)	
CC(C)CN1CCCC2(CCN(C(=O)c3ccncc3)CC2)C1	-28.7% (inactive)	
CN(C)c1ccc(NC(=O)CN2C(=O)CN=C(c3ccccc3)c3ccccc32)cc1	-4.06% (inactive)	
C/C(O)=C(/C#N)C(=O)Nc1cc(Br)ccc1Br	15.6% (inactive)	
CC(C)CCC[C@@H](C)[C@@H]1CC[C@@H]2[C@H]3CC[C@H]4C[C@@H](N)CC[C@@]4(C)[C@@H]3CC[C@]21C	4.77% [at 11.4 µM] (inactive)	
C[C@@]12C(=O)OC(=O)[C@]1(C)[C@H]1CC[C@@H]2O1	-8.32% [at 25.6 µM] (inactive)	
Clc1cccc(N2CCNCC2)c1	8.01% (inactive)	
N[C@@H](Cn1ccc(=O)n(Cc2ccc(C(=O)O)cc2)c1=O)C(=O)O	-13.2% (inactive)	
CCCN[C@@H]1CCc2c(OC)cccc2[C@@H]1C	-3.13% (inactive)	
C[C@H](N[C@@H](C)CCc1ccccc1)[C@H](O)c1ccc(O)cc1	-17.1% (inactive)	
O=C(O)CP(=O)(O)c1ccc(Cl)cc1	2.66% (inactive)	
C=CCN1C(=O)c2ccccc2Sc2ccc(C(=O)N3CCC4(CC3)OCCO4)cc21		1260 nM (active)
CCN1CCN(c2ccc(NC(=O)C(C)C)cc2Cl)CC1	-14.2% (inactive)	
CO[C@H]1[C@H](O)[C@H](O[C@@H]2[C@H](Oc3cccc4c(O)c5c(=O)oc6ccc(C)c7c(=O)oc(c34)c5c67)O[C@@H](C)[C@H](O)[C@H]2O)O[C@@H](C)[C@@H]1O	-7.14% [at 11.4 µM] (inactive)	
CCOP(=O)(OCC)C(NC(C)=O)C(Cl)(Cl)Cl (configuration not stated)	-14% (inactive)	
CCCCc1nc2ccccc2c(=O)n1-c1ccc(Cl)cc1[N+](=O)[O-]	-8.02% (inactive)	
CC[N+](CC)(CC)CCOc1cccc(OCC[N+](CC)(CC)CC)c1OCC[N+](CC)(CC)CC	-12% (inactive)	
CCc1ccccc1NC(=S)NC1CC2CCC(C1)N2Cc1ccco1 (configuration not stated)	19.7% (inactive)	
CC[C@H]1CN2CCc3cc(OC)c(OC)cc3[C@H]2C[C@@H]1C[C@H]1NCCc2c1[nH]c1ccc(O)cc21	5.99% [at 11.4 µM] (inactive)	

Structure (SMILES)	activity, negative = inhibition	AC50
NC(N)=Nc1ccc2[nH]c3c(c2c1)C[C@]1(O)[C@@H]2Cc4ccc(O)c5c4[C@]1(CCN2CC1CC1)[C@H]3O5	-13.2% (inactive)	
Nc1nc(N)c(N=Nc2ccc([As](=O)(O)O)c(O)c2)c(N)n1	-7.93% [at 11.4 µM] (inactive)	
CCC1(C)CC(=O)NC(=O)C1	-12.8% [at 25.6 µM] (inactive)	
O=C(O)c1cc[c]([Hg][S]c2ncnc3nc[nH]c23)cc1		1260 nM (active)
O=C(O)CN1CCN(CC(=O)O)CC(=O)[O][Hg][O]C(=O)C1		1260 nM (active)
CCCc1cc2c(n1CCO)C(C)C1CN(C(=O)c3ccccc3)C(C)(C(=O)OC)C21 (configuration not stated)		12600 nM (active)
CCC1=C(C[C@H]2NCCc3ccccc32)C[C@@H]2c3cc(OC)c(OC)cc3CCN2C1	-10.7% [at 11.4 µM] (inactive)	
C=CCN1C[C@@H](C)N([C@H](c2ccc(C(=O)N(CC)CC)cc2)c2cccc(OC)c2)C[C@H]1C	inactive	
O=C(CCCN1CCC(n2c(=O)[nH]c3ccccc32)CC1)c1ccc(F)cc1	inactive	
Cc1cc(NC(=O)CCC(=O)N2CCC3(CC2)OCCO3)no1	14.5% (inactive)	
c1cc(C2N3CCCN2CC3)ccn1 (configuration not stated)	9.12% [at 11.4 µM] (inactive)	
CN1C(=O)c2ccccc2Sc2ccc(C(=O)N3CCC4(CC3)OCCO4)cc21		8910 nM (active)
CCS(=O)(=O)Nc1cccc(C(=C2CCCCC2)c2cnc[nH]2)c1		631 nM (active)
CC(C)CN1CC2(CCN(C(=O)Oc3ccccc3)CC2)C1	8.52% (inactive)	
NS(=O)(=O)c1cc([C@@]2(O)NC(=O)c3ccccc32)ccc1Cl	-0.302% [at 25.6 µM] (inactive)	
CCCN1CC[C@@H]2c3cc(O)ccc3CC[C@H]21	0.289% (inactive)	
NC1=Nc2ccccc2Oc2ccccc21	-32.7% (inactive)	
O=C(CCN1CC2CCC(CC2)C1)c1cccs1	-7.86% [at 11.4 µM] (inactive)	
C=C1[C@@H]2CC[C@H]3[C@@]4(C)C[C@@H](O[C@@H]5O[C@H](CO)[C@H](OS(=O)(=O)O)[C@@H](OS(=O)(=O)O)[C@@H]5OC(=O)CC(C)C)C[C@@H](C(=O)O)[C@H]4CC[C@@]3(C2)[C@H]1O	7.32% [at 25.6 µM] (inactive)	
